eIF4H FP inh: human eIF4H binding inhibitors, primary screen, translation initiation inhibitor project, biochemical, uHTS, fluorescence polarization; eIF4H fluorescence polarization binding assay; hit rate 0.94% among 290,000; Eukaryotic translation initiation factor 4H (Homo sapiens), Q15056; inhibition, % at 35 µM; AID 2012, 2009;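 further: calls also rest on retests at 20 µM and on dose response follow-up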
A3A deaminase: APOBEC3A ssDNA deaminase inhibitors, primary screen, selectivity assay for APOBEC3G inhibitor project, biochemical, FAM/TAMRA oligo cleavage fluorescence; DNA dC->dU-editing enzyme APOBEC-3A (Homo sapiens), P31941; recombinant A3A, FAM/TAMRA ssDNA deamination fluorescence; inhibition, % at 20 µM; hit rate 0.41% among 330,000;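 active means at least 40% inhibition at 20 µM here, with at most 30% in a related deaminase screen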;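 further: plate controls were A3A with DMSO for no effect and wells lacking A3A enzyme for full effect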
A3G deaminase: APOBEC3G DNA deaminase inhibitors, primary screen, biochemical, fluorescence, single-stranded DNA substrate, uHTS; recombinant A3G, ssDNA deamination FAM/TAMRA fluorescence; inhibition, % at 20 µM; hit rate 0.28% among 330,000; AID 493012, 2011;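 active means inhibition of at least 40% at 20 µM, with no more than 30% in the related APOBEC3A deaminase screen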;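 further: plate controls were DMSO wells with A3G for no effect and wells lacking A3G enzyme for full effect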
PHOSPHO1 block: PubChem AID 1565; Phosphoethanolamine/phosphocholine phosphatase (Homo sapiens), Q8TCT1; recombinant PHOSPHO1, absorbance phosphatase assay; inhibition, % at 13.3 µM; hit rate 1.1% among 290,000; in the data active means inhibition above about 60%
PABP1 MLLE inh: inhibitors of PABP1 MLLE–PAM2 peptide binding, primary screen, biochemical, fluorescence polarization, FITC-PAM2, GST-MLLE; Polyadenylate-binding protein 1 (Homo sapiens), P11940; inhibition, % at 20 µM; hit rate 0.36% among 360,000; AID 588489, 2011; in the data active means inhibition above about 35%, passing the limit was not always enough;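 further: plate controls were DMSO wells with GST-MLLE for no effect and wells lacking GST-MLLE protein for full effect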
Target sequence (P11940 whole entry, looked up): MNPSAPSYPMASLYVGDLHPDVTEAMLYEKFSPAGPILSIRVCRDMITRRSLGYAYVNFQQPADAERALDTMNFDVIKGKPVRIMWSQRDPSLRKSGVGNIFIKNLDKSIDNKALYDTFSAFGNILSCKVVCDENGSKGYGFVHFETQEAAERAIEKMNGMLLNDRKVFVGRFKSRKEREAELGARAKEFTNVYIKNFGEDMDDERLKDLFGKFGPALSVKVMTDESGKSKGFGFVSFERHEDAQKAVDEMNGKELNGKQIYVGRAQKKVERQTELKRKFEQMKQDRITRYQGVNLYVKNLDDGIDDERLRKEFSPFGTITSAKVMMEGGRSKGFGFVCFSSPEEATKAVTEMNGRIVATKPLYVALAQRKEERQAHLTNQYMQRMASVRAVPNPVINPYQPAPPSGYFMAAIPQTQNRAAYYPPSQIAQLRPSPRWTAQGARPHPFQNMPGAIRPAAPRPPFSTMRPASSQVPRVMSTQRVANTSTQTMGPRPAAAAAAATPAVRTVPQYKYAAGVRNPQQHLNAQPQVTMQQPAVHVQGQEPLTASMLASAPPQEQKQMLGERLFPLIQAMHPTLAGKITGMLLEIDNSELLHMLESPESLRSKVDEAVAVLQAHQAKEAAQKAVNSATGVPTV
PABP FP inh: PABP poly(A) RNA binding inhibitors, primary screen, biochemical, fluorescence polarization, uHTS; AID 2014, 2009; hit rate 1% among 290,000; calls only at 35 µM; Polyadenylate-binding protein 1 (Homo sapiens), P11940;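 further: calls also rest on retests at 20 µM and on dose response follow-up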
An asterisk follows results filed as active; i = inactive; ? = inconclusive; · = no result shown; + = active, no number; ! = not active in a repeat. Rows were chosen to be rich in hits. Some 2.6% of all compounds tested hit in one or more screens of this group. Unless noted, how the calls were made is not given here.

SMILES	eIF4H FP inh	A3A deaminase	A3G deaminase	PHOSPHO1 block	PABP1 MLLE inh	PABP FP inh
CC(C)c1nnc(SCC(=O)NCCC2=CCCCC2)n1N	6	3	6	92*	42*	i
Cc1ccc(/C=C/C(=O)NCc2ccco2)o1	?	12	14	0	·	+
CCOC(=O)C1=C(C)N=c2s/c(=C\c3ccc(OCC(=O)O)cc3)c(=O)n2C1c1ccccc1OC (stereo unspecified)	-14	-1	-1	29	-149	i
O=C(CCC1CCCN(C(=O)c2ccc3[nH]ccc3c2)C1)N1CCN(c2ccccn2)CC1 (stereo unspecified)	-5	4	-3	64*	0	i
O=C(/C=C/[C@H]1O[C@@H](n2ccc(=O)[nH]c2=O)[C@H](O)[C@@H]1O)NCc1cccs1	·	·	·	·	-8	·
O=c1cc(O)n(C2CCCCCC2)c(=O)[nH]1	56	-1	-3	1	-33	+
COc1cc(-c2cc3nc(NCCOc4ccccc4)ccn3n2)cc(OC)c1OC	·	·	·	·	-4	·
CCN(CCCNC(=O)C1CCN(S(=O)(=O)CC)CC1)c1cccc(C)c1	90*	-9	3	22	16	+
O=C(Nc1ccc2c(c1)nc1n2CCSC1)c1ccco1	72*	3	10	37	12	i
COc1ccc(CCNc2nc(C)c(C(C)=O)s2)cc1OC	-13	-1	0	20	40*	i
CCNC(=O)C1CCCN(C(=O)c2ccc3c(c2)CCO3)CC1 (stereo unspecified)	·	·	·	·	-4	·
Cc1cccc(C)c1NC(=O)CS(=O)CC(=O)NCCCc1ccccc1 (stereo unspecified)	92*	2	-2	40	9	+
CSC1=N/C(=C\c2cccc(F)c2)C(=O)S1	-6	-1	-4	67*	15	i
Cc1ccc[n+](/C(C(=S)NCc2ccco2)=C(/[O-])c2ccccc2Cl)c1	36	-4	-2	97*	1	i
CCNC(=S)NNC(=O)c1ccc(OC(F)F)cc1	-3	-3	-5	73*	-7	i
N=c1c(C(=O)NCc2ccco2)cc2c(=O)n3ccccc3nc2n1CCc1ccccc1	59*	-13	2	11	-10	+
CC(=O)N1CCC(C(=O)N2CCN(S(=O)(=O)c3ccc(F)cc3)CC2)CC1	-3	0	0	-2	-3	i
Nc1nnc(CC(=O)N/N=C/c2ccc(-c3ccc(F)cc3)o2)s1	-1	3	2	-64	-16	i
O=C1N/C(=C/c2ccc(N3CCCC3)cc2)C(=O)N1c1ccccc1	1	0	4	5	-66	i
CC1(C(=O)NS(=O)(=O)Cc2ccccc2)CCN1C(=O)C1(c2ccc(Cl)cc2)CCC1 (stereo unspecified)	·	·	·	·	-2	·
Oc1ccc(N2CCN(c3ncnc4sc5c(c34)CCC5)CC2)cc1	-7	-3	15	75*	4	i
S=C(NCCCN1CCOCC1)NCCCN1CCOCC1	-11	0	15	46	41*	i
Cc1ccc(NC(=S)NNC(=O)c2ccccc2OC(F)F)cc1	2	-2	-5	86*	34	i
CCC(C)n1c(-c2cccc(S(=O)(=O)N3CCOCC3)c2)n[nH]c1=S (stereo unspecified)	·	-4	26	·	-12	·
COc1ccc([C@@]2(C(C)C)ON(c3ccccc3C(F)(F)F)C2=O)cc1	·	-3	-3	·	-2	·
O=C(c1[nH]c(C(F)(F)F)nc1-c1ccccc1)N1CCC(Cc2ccccc2)CC1	·	·	·	·	15	·
CCCCN1CNC(=S)N(c2cc(C)ccc2C)C1	1	-1	-1	61*	-87	i
CCOC(=O)c1c(S(=O)(=O)NCC(=O)Nc2cccc(C)c2)c(C)n(C)c1C	·	0	1	70*	7	·
COc1ccc(NC(=O)COC(=O)CCNS(=O)(=O)c2ccccc2)cc1OC	+	16	-3	20	-19	+
Cc1ccccc1C(=O)NC(=S)Nc1ccc(Cc2ccncc2)cc1	-8	-4	-5	-15	25	i
